For 15 molecules, activity remaining results are on record in PubChem BioAssay AID743025 (Vanderbilt Specialized Chemistry Center, 2013).

Calls of active or inactive are those of the source.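 Rule for the calls: active = IC50 below 10 µM at human M5 in a calcium flux test, acting as a negative modulator; inactive = the rest.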

The assay deals with Muscarinic acetylcholine receptor M5 (Homo sapiens) (UniProt P08912). The assay is described as follows: M5 muscarinic receptor negative allosteric modulators, cell-based, single concentration, human M5 (AID 743025). Particulars: CHO-K1 hM5, ACh EC80 calcium flux, Fluo-4; at 10 µM; hits give low values.
Muscarinic acetylcholine receptor M5 (Homo sapiens), sequence (P08912 whole entry, looked up): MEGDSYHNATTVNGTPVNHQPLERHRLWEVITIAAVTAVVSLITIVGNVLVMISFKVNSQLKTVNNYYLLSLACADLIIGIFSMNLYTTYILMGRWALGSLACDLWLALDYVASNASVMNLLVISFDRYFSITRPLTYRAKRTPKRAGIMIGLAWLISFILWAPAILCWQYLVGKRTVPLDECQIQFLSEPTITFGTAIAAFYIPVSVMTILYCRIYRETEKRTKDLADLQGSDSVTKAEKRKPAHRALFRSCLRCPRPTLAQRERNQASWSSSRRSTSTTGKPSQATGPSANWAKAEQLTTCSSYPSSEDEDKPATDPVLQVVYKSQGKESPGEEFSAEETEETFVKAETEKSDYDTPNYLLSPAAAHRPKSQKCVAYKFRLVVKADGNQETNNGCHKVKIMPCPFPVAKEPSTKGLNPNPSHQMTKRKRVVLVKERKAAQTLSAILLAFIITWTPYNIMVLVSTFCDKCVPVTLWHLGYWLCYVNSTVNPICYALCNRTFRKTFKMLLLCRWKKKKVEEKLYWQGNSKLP
With `O=C(c1ccc(SC(F)(F)F)cc1)N1CCN2C(=O)c3ccccc3C12c1ccccc1` (stereo not given), the activity remaining is 1.05% (active). Then `O=C1c2ccccc2C2(c3ccccc3)NCCN12` (stereo not given), with 89.3% (inactive); and `O=C(c1ccc(F)c(F)c1)N1CCc2ccccc2C1c1ccc(Cl)cc1` (stereo not given), with 67.4% (inactive). As to `O=C(c1ccccc1)c1ccccc1C(=O)N1CCN(C(=O)c2ccccc2)CC1`, the activity remaining was 85.5% (inactive). Then `COc1ccc(C(=O)N2CCN3C(=O)c4ccccc4C23c2ccc(Cl)cc2)cc1F` (stereo not given), with 74% (inactive); and `O=C1CCC2(c3ccccc3)Nc3ccccc3N12` (stereo not given), with 81.8% (inactive); and `O=C1c2ccccc2C2(c3ccccc3)N(Cc3ccc(F)cc3)CCN12` (stereo not given), with 80.8% (inactive).

In the case of `CN(C)c1ccc(C(=O)N2CCN3C(=O)c4ccccc4C23c2ccc(Cl)cc2)cc1` (stereo not given), the activity remaining is 82.9% (inactive).

`O=C(Nc1ccc(Cl)cc1)N1CCN2C(=O)c3ccccc3C12c1ccccc1` (stereo not given): the activity remaining was 78.2% (inactive). Then `O=C(c1ccc(SC(F)(F)F)cc1)N1CCN2C(=O)c3ccccc3C12c1ccc(F)cc1` (stereo not given), with -0.72% (active); and `CCOc1ccc(C(=O)N2CCN3C(=O)c4ccccc4C23c2ccccc2)cc1` (stereo not given), with 61.1% (inactive); and `COc1ccc(C23c4ccccc4C(=O)N2CCN3C(=O)c2ccccc2)cc1` (stereo not given), with 73% (inactive). Then `O=C(c1ccccc1)N1CCCN2C(=O)c3ccccc3C12c1ccc(Cl)cc1` (stereo not given), with 82.5% (inactive); and `COc1ccc(C23c4ccccc4C(=O)N2CCN3C(=O)c2ccc(C)cc2)cc1` (stereo not given), with 68.4% (inactive); and `O=C(c1cc(F)cc(F)c1)N1CCN2C(=O)c3ccccc3C12c1ccc(F)cc1` (stereo not given), with 69.3% (inactive).
